In ChEMBL document CHEMBL4888484, “Replenishing the malaria drug discovery pipeline: Screening and hit evaluation of the MMV Hit Generation Library 1 (HGL1) against asexual blood stage Plasmodium falciparum ,using a nano luciferase reporter read-out” (2022):
In all, about 4,800 compounds went through this assay and about 420 (8.8%) showed an effect of 50% or more. This is one part of a sample in which strong results are shown more often than they occur.

Test system: Plasmodium falciparum
Test: Confirmatory screen in NF54 nanoGlo assay, in single point, at 2uM, 72h
Format: functional, Erythrocyte
Conditions: timepoint 72 hour

Compound	% Inhibition
Oc1nc(N2CCOC3(CCCC3)C2)ncc1F	51%
CCOc1cc(Cl)ccc1C(=O)NC1CCN(C[C@H]2CCOC2)CC1	1%
Cc1c([C@@H](NCc2ncccc2O)C(C)C)oc2ccccc12	99%
Cc1nc(N)nc(C)c1C(=O)Nc1ccc(Nc2ncccn2)cc1	46%
N#CC(c1ccc(Cl)cc1)N1N=C(c2ccccc2)CC1c1ccccc1 (stereo not drawn)	4%
CC(=O)c1cccc(NC(=O)Cc2c(C)nc3nc(C4CCCCC4)nn3c2C)c1	5%
CC(=O)Nc1cc(NC(=O)c2cccc[n+]2[O-])c(F)cc1F	-2%
Cc1nn(C(C)(C)C)c2nc(C3CC3)cc(C(=O)N(C)c3ccccc3)c12	81%
COc1ccc(CC2C(O)C(Cc3ccc(OC)cc3)C3CCC2N3C)cc1 (stereo not drawn)	7%
Cc1ccnc(CNC(=O)N[C@H]2CCc3ccc(F)cc32)c1	-10%
Cc1nn(C)c(C)c1OCc1nnc(C2CCC2)n1C	-14%
CCOC(=O)c1ncn(C2CCCCC2)c1N	1%
COc1ccc(OC)c(S(=O)(=O)N2C[C@H]3CCCC(=O)N[C@H]3C2)c1	-4%
CCc1nc2cc(N3CCC(C(=O)Nc4ccc5c(c4)OCO5)CC3)cnc2nc1CC	61%
COc1ccc(-c2cc(C(=O)NC3CCN(C(C)C)CC3)c3ccccc3n2)cc1OC	-7%
CCCCCc1c(C)nc2[nH]n(-c3ccccc3)c(=O)c2c1O	-19%
COc1ccc(C)cc1NC(=O)c1nn(-c2ccccc2)c2ccccc2c1=O	17%
Clc1cccc(CNc2cc(-c3ccco3)n[nH]2)c1	-7%
COc1cccc(N2C(=O)C[C@]3(CC3(c3ccccc3)c3ccccc3)C2=O)c1	39%
COC(=O)c1ccc(C)c(NC(=O)c2ocnc2C2CC2)c1	2%
CCc1ccc(NCc2c(OCc3ccc(Br)cc3)ccc3ccccc23)cc1	-11%
COc1ccc(N2CCN(Cc3c(O)nc(O)c(C#N)c3C)CC2)cc1	-3%
Cc1cccc(NC(=O)C(=O)N(C)[C@H]2CCCc3c2cnn3C)c1F	-17%
CNS(=O)(=O)CC(=O)Nc1cc(Br)c(F)cc1F	-12%
O=C(C[C@@H]1C=CCC1)Nc1nc(-c2ccc(Cl)cc2)cs1	2%
Cc1ccc(Cn2c(=O)c(C(=O)NCc3ccc4c(c3)OCO4)nn(-c3ccc(C(C)C)cc3)c2=O)cc1	64%

Compound	% Inhibition
CC(C)Cc1cc(C(=O)N2CCc3c(C#N)cccc32)cc(O)n1	-8%
C#CCN(C(=O)c1cnn(CC(C)C)c1C(F)F)c1nccs1	-1%
COc1cc(Cl)c(C)cc1NC(=O)c1nc2cc(C)c(C)cc2n(C)c1=O	-3%
C[C@@H](C1CC1)N(C)S(=O)(=O)Cc1cc(Cl)cc(Cl)c1	-3%
CCCOc1cccc2c(NC3CCN(CCOC)CC3)ccnc12	22%
CCc1cccc(NC(=O)Cn2ccc3ccc(-c4nnc(C)o4)cc32)c1	81%
COc1cccc(Cn2nccc2NC(=O)C2CCOCC2)c1OC	-3%
CCN(C(=O)CN1C(=O)C(c2ccccc2)=NC12CCC(C)CC2)c1ccccc1 (stereo not drawn)	-9%
Cc1cccc(NS(=O)(=O)c2ccc3c(c2)Cc2cc(S(=O)(=O)Nc4cccc(C)c4)ccc2-3)c1	10%
O=C(c1ccoc1)N1CCC[C@H](C(=O)N2CCN(C(c3ccccc3)c3ccccc3)CC2)C1	-1%
CCOCCC1(CNC(=O)c2cc(C)n[nH]2)CCC1	-1%
NC1CC(NCCc2cccc3cccnc23)c2ccccc21 (stereo not drawn)	43%
Cc1cc(C(=O)NCCCN2CCCC2=O)nn1C(F)F	-13%
CC(C)n1cc(CN[C@@]2(CO)CCCc3ccccc32)cn1	-5%
O=C(Cc1cccs1)Nc1ncc(Cc2ccccc2)s1	4%
Cn1ccc(NC(=O)C(=O)c2ccc(-c3ccccc3)cc2)n1	1%
CC(C)c1cc(=O)[nH]c(-n2nc(C3CC3)cc2NC(=O)Cc2ccc(Cl)cc2)n1	69%
Cc1cccc(NC(=O)[C@@H](C#N)C(=O)c2ncoc2C)c1	-14%
CC1CCN(c2nccnc2Oc2ccc(C(=O)NCc3ccccc3Cl)cc2)CC1	59%
COc1cccc(CC(=O)N2CCc3nc(N4CCC(C)CC4)nc(Oc4ccccc4OC)c3C2)c1	45%
N#Cc1cc(S(=O)(=O)NCCN(C2CC2)S(=O)(=O)c2ccc(Cl)c(C#N)c2)ccc1Cl	75%
Cc1nonc1N(Cc1ccc(Cl)cc1Cl)S(=O)(=O)c1ccccc1	-22%
CCN1CCN(c2cccc(NC(=O)c3cc(F)cc4c(=O)c5cc(F)ccc5[nH]c34)c2)CC1	97%
OCCNCc1c(Cl)cccc1Cl	-1%
COc1ccccc1-n1c(=O)n(C2CCCC2)c(=O)c2c1ncn2Cc1ccccc1Cl	37%
CCCCn1nc(NC(=O)c2cc(C3CC3)[nH]n2)cc1C	-2%

Compound	% Inhibition
COc1ccc(-c2nc(N)s[n+]2-c2ccccc2)cc1	-2%
Cc1nn(Cc2ccccc2)c2nc(C3CC3)cc(C(=O)N3CCOCC3)c12	3%
Brc1ccc2c(c1)CN(Cc1c[nH]cn1)CCO2	4%
O=S(=O)(Cc1cc(Cl)cc(Cl)c1)NCCCCn1ccnc1	-6%
Cc1nc(CC(=O)Nc2cc(C3CC3)nn2-c2ccccc2)cs1	1%
CN(CCNC(=O)CCc1cn(-c2ccccc2)nc1-c1ccc2c(c1)OCO2)C1CCCCC1	52%
CCCC[C@H](CC)C(=O)Nc1cc(C)ccn1	0%
Cc1ccc(/N=C(/Nc2ccc(Br)cc2)c2cc(C(C)(C)C)c(O)c(C(C)(C)C)c2)cc1	-15%
CCOC(=O)n1c(=O)[nH]c2ccc(Br)cc21	-10%
Cc1cnccc1NCCNC1CCN(c2ccc(Cl)cc2)CC1	99%
Cc1cc(OC[C@@H](O)CNC(C)(C)CC(C)(C)C)cc(C)c1Cl	67%
COc1ccc(-c2noc(Cn3c(=O)c4ccccc4n(CC(=O)Nc4cc(Cl)ccc4C)c3=O)n2)cc1	-3%
Clc1ccc(C[n+]2ccc(-c3nc4ccccc4o3)cc2)c(Cl)c1	58%
Cc1nn(C)c(NC(=O)Nc2cccc(Cl)c2)c1C1=CCCCC1	-5%
C=C1C(C)C2C(Cc3c[nH]c4ccccc34)NC(=O)C23C(=O)CC(O)C(O)CC(C)C/C=C/C3C1O (stereo not drawn)	44%
CC(C)[C@@H]1CC[C@H](C)C[C@H]1OC(=O)Cn1cc(-c2ccc(Cl)cc2)[n+]2c1CCC2	84%
O=C(Cc1ncc(C(F)(F)F)cc1Cl)c1ccc(Cl)cc1Cl	-6%
COc1cccc(NC(=O)c2ccccc2C(=O)OCCN2CCOCC2)c1	-2%
CC(C)N1CCC2(CC1)N=C(c1ccc3c(c1)OCO3)C[C@@H](c1cc(Cl)ccc1O)N2	41%
COc1ccccc1C(=O)Nc1ccc(N2CCCN(C)CC2)cc1C(=O)O	-12%
CCC(C(=O)Nc1ccc2c(c1)CN(CCc1ccc(OC)c(OC)c1)C(=O)C(C)O2)c1ccccc1 (stereo not drawn)	94%
COc1ccc(-c2cc(C(=O)Nc3ncc[nH]3)n[nH]2)cc1OC	29%
N/C(CC(=O)Nc1cccc(Cl)c1)=N/O	-4%
COc1ccc(-c2c(C)nn3c(N4CCC(C(=O)NC5CC5)CC4)cc(C)nc23)cc1OC	37%
CN(CC#N)C(=O)c1ccc(Br)cc1Br	-12%
Cc1sc2nc(-c3ccccn3)nc(NCC(=O)N3CCC(O)CC3)c2c1-c1ccccc1	23%

Compound	% Inhibition
CC(C(=O)Nc1cc(F)ccc1F)N1CCCC(c2nncn2C(C)C)C1 (stereo not drawn)	-3%
O=C(Cc1ccccc1F)N1CC(n2cnnc2C2CCOCC2)C1	-14%
Cc1c(-c2nn(-c3nc(C4CC4)cc(C(F)(F)F)n3)c(-c3cnn(C)c3C)c2Cl)cnn1C	69%
COc1ccc(NC(=O)[C@@H]2COCC(=O)N2Cc2ccc(C)cc2)cc1	1%
O=S(=O)(Nc1cccc2cccnc12)c1cccs1	60%
COc1ccccc1N1CCN(C(=O)c2nnn(-c3ccccc3Cl)c2-c2cccnc2)CC1	-2%
c1cc(-c2noc(C3CC3)n2)nc(N2CCNCC2)n1	-12%
COC(=O)CN(C(C)C)S(=O)(=O)c1cc(Cl)cc(Cl)c1	3%
CCn1cc(Br)c(=O)c(NC(=O)[C@H]2CCCOC2)c1	-7%
O=C(Nc1ccc(F)c(Cl)c1)c1ccn(COc2ccccc2Cl)n1	-6%
CCC(C)C(NC(=O)c1ccccc1NC(=O)c1ccco1)C(=O)N1CCCCCC1 (stereo not drawn)	-9%
CN1CCC(N2CCN(Cc3ccc4cc(O)ccc4c3)CC2)CC1	46%
COc1cc(OC)c(NC(=O)[C@H]2CCCN(c3nc4ccccc4[nH]c3=O)C2)cc1Cl	-2%
CC(c1ccccc1)N1C(=O)c2ccccc2C1c1c[nH]c2ccccc12 (stereo not drawn)	23%
Cn1c(-c2ccc(Br)cc2)cn2cc(-c3ccc(Cl)cc3)nc12	-5%
COc1ccc(-c2nn3c(Cc4ccccn4)nnc3s2)cc1OC	4%
Cc1ccc(Cn2ccnc2C(=O)Nc2ccccc2)cc1	-15%
c1ccc(C[C@]2(c3ccccc3)CCNC2)cc1	1%
Cc1nn(C)c(Oc2cccc(F)c2)c1NC(=O)CC(C)C	8%
O=C(NCc1cccnc1Oc1ccccc1)c1cccnc1	5%
O=S(=O)(c1ccc(F)cc1)n1ccc(-c2cccc(OCc3ccc(Cl)cc3Cl)c2)n1	-4%
CN(c1ccc(Br)cc1)S(=O)(=O)c1ccc2c(c1)CCN2C(=O)C1CCC1	-7%
C[C@@H]1NC(=O)N(C2CCCN(Cc3cccc(C(F)(F)F)c3)C2=O)C1=O (stereo partly drawn)	-11%
Cc1cc(C)n2cc(COC(=O)Cn3c(C)cc4ccccc43)nc2n1	-2%
Oc1ccc2ncccc2c1[C@@H](Nc1ccccn1)c1cccc(Br)c1	67%
